# Screens (PubChem BioAssay)
# Ecoli rRNA inh: selective bacterial rRNA inhibition in E. coli; E. coli WT GFP vs humanized-ribosome RFP mutants, fluorescence, 24 h; stronger effect = lower value; DMSO median 0, no signal -100; GFP signal change (wild-type ribosome), % (test concentration not listed); hit rate 1.6% among 350,000; AID 720706;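 active means significant combined selectivity score with lowered wild-type GFP, culture density cut under 30%, mutant RFP and density less affected; inactive means any of these conditions unmet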
# PGC1a acetyl inh: PGC1a acetylation modulation, inhibitor mode. U2OS PGC1a acetylation, AlphaScreen anti-acetyl-lysine; with virally co-expressed GCN5 acetyltransferase. inhibition, % at 15.6 µM. hit rate 0.17% among 350,000;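 active means every replicate shows inhibition of at least 40%; inconclusive means mean inhibition at least 40% but some replicate below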;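 further: 0% = neutral control wells and 100% = positive control wells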
# LGR2 inh: blocks bursicon-induced cAMP signaling via Drosophila LGR2 | HEK293 LGR2, CRE-luciferase, bursicon-stimulated, 4 h | hit rate 0.35% among 380,000 | inhibition, % at 9.99 µM | AID 720647;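 active means drop in luminescence signal, shown as inhibition above about 50% in the replicate tests, limit read from the data, passing the limit was not always enough; inconclusive means probably only some replicates passing the limit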;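 further: agonist challenge used bursicon conditioned medium at about half maximal strength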
# PAX8 inh HTS: PAX8 transcriptional activity inhibition | inhibition, % at 12.6 µM | hit rate 1.2% among 360,000 | RMG-I TPO-luciferase reporter, SteadyGlo, 24 h | AID 652154;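 active means mean replicate inhibition at least 60% with every replicate also reaching 60%; inconclusive means only one of the two criteria is met; inactive means mean below 60% and not all replicates reaching 60%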;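 further: luciferase light reporting Pax8 driven TPO promoter activity; plate controls were median of neutral control wells for no effect and mitoxantrone controls for full effect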
# SIRT5 block: inhibitors of human sirtuin-5 desuccinylase. Purified SirT5, succinyl-peptide AMC, trypsin-coupled fluorescence. Q9NXA8. hit rate 1.1% among 330,000. inhibition, % at 15 µM; in the data active means inhibition above about 15%; inconclusive means no clear call, values can overlap the other calls
# Target sequence (Q9NXA8 whole entry, looked up): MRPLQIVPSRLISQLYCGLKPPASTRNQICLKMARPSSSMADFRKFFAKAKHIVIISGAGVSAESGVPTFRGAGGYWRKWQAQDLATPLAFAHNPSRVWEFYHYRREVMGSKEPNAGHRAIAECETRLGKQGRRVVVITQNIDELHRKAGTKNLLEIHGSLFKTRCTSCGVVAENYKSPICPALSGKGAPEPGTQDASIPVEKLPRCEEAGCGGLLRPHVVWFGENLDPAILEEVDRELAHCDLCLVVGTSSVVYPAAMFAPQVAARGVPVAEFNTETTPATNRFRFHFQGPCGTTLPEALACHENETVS
# EWS-Fli block: blocks EWS/Fli oncoprotein-driven transcription | hit rate 0.67% among 350,000 | inhibition, % at 12.6 µM | A673 NR0B1-luciferase reporter, viability-normalised;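 active means mean inhibition of at least 50% after viability correction, with every replicate also passing that limit; inconclusive means mean reaches 50% but only one of two replicates passes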;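 further: firefly luciferase signal divided by Alamar Blue viability fluorescence both relative to DMSO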
# * marks the source's active call; other numbers are inactive results; ? = inconclusive; . = no result shown. An excerpt weighted towards active compounds, which were near 3.4% of everything screened.
SMILES,Ecoli rRNA inh,PGC1a acetyl inh,LGR2 inh,PAX8 inh HTS,SIRT5 block,EWS-Fli block
C[C@@H]1CN([C@@H](C)CO)S(=O)(=O)c2ccc(-c3ccc(F)cc3)cc2O[C@@H]1CN(C)C(=O)Nc1ccc(F)cc1,-3.9,21.7,26.9,.,.,32.2
C[C@H]1CN([C@@H](C)CO)C(=O)Cc2cc(NS(=O)(=O)c3ccc(Cl)cc3)ccc2O[C@@H]1CN(C)Cc1ccc(Cl)c(Cl)c1,0.2,-4.0,?,18.1,15.1*,6.1
O=c1c2ccccc2cnn1CCOc1ccccc1,.,18.5,86.4*,.,.,.
CO[C@@H]1CN(C)C(=O)c2ccc(NS(=O)(=O)c3ccc(Oc4ccccc4)cc3)cc2OC[C@H](C)NC[C@@H]1C,1.7,2.2,-16.0,.,1.8,2.3
NC(N)=N/N=C/c1ccc(OCc2ccccc2Cl)cc1,-57.8,-6.7,1.0,.,-3.6,57.7*
COc1ccc(NC(=O)Nc2ccc3c(c2)C(=O)N([C@@H](C)CO)C[C@H](C)[C@H](CN(C)Cc2ccc(C(=O)O)cc2)OCCCC[C@@H](C)O3)cc1,0.8,10.4,-12.0,5.2,.,0.6
C=CCOC(=O)C1=C[C@@H](c2coc3ccccc3c2=O)C[C@@H](OCc2ccc(CO)cc2)O1,-11.8,-32.8,0.0,-7.8,-1.1,-14.8
NC(=O)c1ccc(NC(=O)COC(=O)C2CC3C=CC2C3)cc1 (stereo not given),1.9,7.0,1.9,-6.3,4.1,1.3
N#C[C@H]1[C@H](c2ccc(C#CC3CCCCC3)cc2)[C@H](CO)N1C(=O)Nc1ccc(F)cc1,3.3,-7.2,10.5,91.8*,1.6,12.0
O=C(NC(=O)c1cccc(F)c1)OC[C@@H]1CCCN2CCCC[C@H]12,6.7,7.3,-1.5,-16.3,1.4,-3.7
O=c1oc2ccccc2cc1-c1nc2ccccc2o1,-11.6,-5.0,9.5,.,-86.5,-44.0
OC(c1ccccc1)(c1nc(-c2ccc(Cl)cc2)cs1)C(F)(F)F (stereo not given),-57.8,10.8,15.8,0.6,.,1.2
C=C1C(=O)OC2C=C(CO)CCC=C(CO)CC(OC(=O)C(C)C)C12 (stereo not given),7.4,-29.9,-11.7,-6.0,2.7,-1.7
C[C@@H]1CN([C@@H](C)CO)C(=O)c2cc(NS(=O)(=O)c3cn(C)cn3)ccc2O[C@H]1CN(C)S(=O)(=O)c1cccs1,3.1,5.5,17.1,.,5.7,-11.1
CCn1ncc(/C=C/C(=O)Nc2c(C)nn(CC)c2C)c1C,.,-38.1,0.0,.,.,.
C[C@H](CO)N1C[C@H](C)[C@H](CN(C)Cc2ccccc2)Oc2ccc(NC(=O)Nc3cccc4ccccc34)cc2CC1=O,-2.8,.,0.6,24.4,0.6,2.5
N/C(=N\OC(=O)c1ccc2ccccc2c1)c1ccccn1,3.9,.,97.5*,75.3*,-2.3,80.3*
N#CC1=C(N)Oc2cc(N)ccc2C1c1ccccc1F (stereo not given),-0.5,2.6,1.2,39.4,-3.4,54.5*
CCCC#Cc1cnc2c(c1)C(=O)N([C@H](C)CO)C[C@@H](C)[C@@H](CN(C)C(=O)CN1CCOCC1)O2,5.4,1.3,9.7,-13.1,2.8,-6.2
COc1ccc(CN(C)C[C@H]2OCCCC[C@H](C)Oc3ccc(NC(=O)Nc4c(C)noc4C)cc3C(=O)N([C@@H](C)CO)C[C@@H]2C)cc1,-0.8,-7.4,8.0,-1.8,2.0,0.7
CCC(=O)N(CCC(c1ccco1)C(C)C)Cc1ccccc1 (stereo not given),-38.6*,-9.2,0.6,19.1,-0.5,8.8
COc1ccc2cc1Oc1ccc(cc1)C[C@H]1c3cc(c(OC)cc3CCN1C)Oc1c(OC)c(OC)cc3c1[C@H](C2)N(C)CC3,.,-42.2,.,38.8,-0.8,57.5*
C[C@H](CO)N1C[C@H](C)[C@@H](CN(C)C(=O)Nc2ccccc2)OCCCC[C@H](C)Oc2ccc(NS(C)(=O)=O)cc2C1=O,-1.4,-7.1,0.6,4.9,-2.5,-11.4
O=C(Cc1ccncc1)NCC[C@H]1CC[C@@H](NC(=O)C2CC2)[C@@H](CO)O1,3.5,10.1,16.4,-8.7,2.2,-2.0
COc1cccc(NC(=O)Nc2cccc(C(=O)O)c2)c1,11.2,-10.3,96.9*,80.1*,2.0,75.1*
SMILES,Ecoli rRNA inh,PGC1a acetyl inh,LGR2 inh,PAX8 inh HTS,SIRT5 block,EWS-Fli block
Cc1ccc(NC(=S)N2CCC(NC(=O)c3ccc(C)cc3)CC2)cc1,3.4,.,13.4,8.4,-2.5,-6.1
Clc1ccccc1-c1nnc2sc(CCc3ccccc3)nn12,-18.6*,-3.0,-2.6,.,-0.5,-2.0
C[C@@H]1CN([C@@H](C)CO)C(=O)c2cc(-c3cccnc3)cnc2O[C@H]1CN(C)C(=O)C1CC1,8.1,4.5,-0.4,.,4.5,-0.3
Cc1ccc2[nH]c(C)c(CCNC(=O)c3cc4cc([N+](=O)[O-])ccc4oc3=O)c2c1,.,-6.9,-11.2,6.8,.,.
C[C@@H]1CCCCO[C@H](CN(C)C(=O)Nc2cccc3ccccc23)[C@@H](C)CN([C@H](C)CO)C(=O)c2cc(NC(=O)Nc3cccc4ccccc34)ccc2O1,2.9,-8.8,-1.9,-12.2,2.6,3.3
Cc1ccc(S(=O)(=O)N[C@@H](CO)C(=O)N[C@@H](Cc2ccc(O)cc2)C(=O)O)cc1,3.6,9.3,7.7,4.6,21.3*,-1.4
COc1ccc(NC(=S)N(Cc2ccc(Cl)cc2)Cc2ccc(C(=O)O)cc2)cc1Cl,-32.4*,.,12.5,7.3,-0.1,6.0
C[C@@H]1CN([C@@H](C)CO)C(=O)Cc2cc(NC(=O)NC3CCCCC3)ccc2O[C@@H]1CN(C)S(=O)(=O)c1cn(C)cn1,5.8,-0.1,7.2,.,0.2,6.7
O=C(CN1CCN(S(=O)(=O)c2ccc3ccccc3c2)CC1)Nc1ccc(N2CCOCC2)cc1,5.8,5.3,5.2,9.3,-0.3,2.3
CCCCNC(=O)CSc1nc2ccccc2n1S(=O)(=O)c1ccc(Br)cc1,.,.,4.2,-21.7,.,.
CCCCC1C(=O)N(c2ccccc2)N(c2ccccc2)C1=O,-8.5,-6.7,-14.0,-8.7,-1.9,-7.1
C[C@@H]1CCCCO[C@H](CN(C)C(=O)c2ccccc2)[C@@H](C)CN([C@@H](C)CO)C(=O)c2cc(NC(=O)Nc3ccc(C(F)(F)F)cc3)ccc2O1,1.0,4.2,-6.5,93.7*,6.4,-6.5
O=C(N/N=C/c1c[nH]c2ccc(Br)cc12)C1CC1,-33.5*,-1.6,9.9,16.7,.,7.0
C[C@H](CO)N1C[C@H](C)[C@@H](CN(C)C(=O)c2ccc3c(c2)OCO3)Oc2cc(/C=C/c3ccccc3)ccc2S1(=O)=O,-4.0,-9.0,9.5,40.4,16.5*,9.8
CN(C)c1nc(C=C(C#N)C#N)c(Cl)n1-c1ccc(F)cc1,5.1,-31.9,16.3,68.1*,-1.6,38.0
Cc1ccc(-c2ccc3c(c2)O[C@H](CN(C)Cc2ccncc2)[C@H](C)CN([C@H](C)CO)S3(=O)=O)cc1,-13.0,-25.1,.,.,3.3,-2.4
